One assay deals with SLC10A3. As to the kind of experiment: pooled miR-30 sensor sort-seq; sequence = guide strand. As to conditions: shRNA.
In the case of TAGTGCATGAGAACTTTGGTGG, the sensor-assay potency score (higher = more potent) was determined as 0.0901.

Turning to TTCAGCAGGTGAGACCTTGATG, the sensor-assay potency score (higher = more potent) was -1.03.

The sequence TCTTCAGCAGGTGAGACCTTGA had a sensor-assay potency score (higher = more potent) of -0.622.

The sequence AAAGATAAGAGGCAGGAGCAGG registered a sensor-assay potency score (higher = more potent) of -0.888.

The sequence TTGATGCAGAAGTCTCTCCGCT came in with a sensor-assay potency score (higher = more potent) of -0.433.

As for TTAAGGGACCTGTGCCACCACC, the sensor-assay potency score (higher = more potent) is -1.35.

Sequence TTTTCTGAGTGCATAGTGCATG returned a sensor-assay potency score (higher = more potent) of -0.554.

TAGAGGATTGGGTTTTCCGAGA came in with a sensor-assay potency score (higher = more potent) of -0.917.

Regarding TCTCCAATGCTCAAGTAGCGGC, the sensor-assay potency score (higher = more potent) was -0.783.

TCAAACTCCATCACAGAGCCAT: the sensor-assay potency score (higher = more potent) is -0.169.

As to TTGGGTTTTCCGAGAAGTGGGC, the sensor-assay potency score (higher = more potent) turned out to be 0.0759.

TCTTGATGGTCAGCACCTCTGT came in with a sensor-assay potency score (higher = more potent) of -1.25.

For the next assay, the target named is SLC10A7. The assay is described as above. To be noted: shRNA.
Consider TAAAAGCATAAAACTCAGCTGG, for which the sensor-assay potency score (higher = more potent) is -0.225.

In the case of TATAGATACAACATTTACTTGC, the sensor-assay potency score (higher = more potent) amounted to 0.105.

TATTGTTGCAACAGCAATGTAG registered a sensor-assay potency score (higher = more potent) of 0.00955.

Turning to TTTAGCTCCAGCGATCGCCAGC, the sensor-assay potency score (higher = more potent) is -1.45.

For the origin of these results see the OligoGym collection.
Note: reference of the scale not given here.
